Screens from PubChem.
DT40 TDP1 no CPT: qHTS for Inhibitors of human tyrosyl-DNA phosphodiesterase 1 (TDP1): qHTS in cells in absence of CPT | DT40 Tdp1-/- hTDP1 cells, no CPT, ATP luminescence, 48 h | Potency, µM (highest dose often 46.2 µM), usual class: inhibitors | hit rate 15% among 420,000; also: nearly all actives have a fitted effect of over 55% in size
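Compound effects on proliferation are scored in DT40 Tdp1-/-;hTDP1 cells in the absence of CPT. ATP levels (CellTiter-Glo luminescence) are recorded after a ≥48 hr, 37 °C incubation.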
RORgamma inh: ROR gamma (mouse) transcription inhibition. AID 2551. Drosophila S2 Gal4-RORgamma UAS-luciferase reporter, 20 h. P51450. hit rate 5.4% among 310,000. Potency, µM (highest dose often 53.6 µM), usual class: inhibitors; also: nearly all actives have a fitted effect of over 60% in size
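Compounds are pin-transferred onto Drosophila Schneider cells expressing a copper-inducible Gal4–ROR gamma transactivation domain fusion. After 1 hr, copper sulfate is added to 700 uM final; luciferase is read 20 hr later.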
DT40 TDP1 CPT: growth inhibition of DT40 Tdp1-/-;hTDP1 cells with camptothecin (screen for TDP1 inhibitors); chicken DT40 Tdp1-/-;hTDP1 cells + 20 nM CPT, ATP luminescence, 48 h; Potency, µM (top dose mostly 46.2 µM), hits mostly inhibitors; hit rate 12% among 420,000; also: nearly all actives have a fitted effect of over 55% in size
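Chicken DT40 Tdp1-/- cells stably complemented with human TDP1 were seeded at 400 cells/well in medium containing 20 nM camptothecin, exposed to pin-transferred compounds, and grown at 37 °C for at least 48 hr. Viability was read as ATP luminescence.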
VP16 counter: counter-screen for ROR gamma inhibitors: Gal4-VP16 reporter. Drosophila S2 Gal4-VP16 UAS-luciferase, luminescence, 20 h. Potency, µM (titrated, usually from 53.6 µM), actives largely listed as inhibitors. hit rate 3.5% among 310,000;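 also: Gal4-VP16 expression switched on by copper sulfate through the metallothionein promoter; nearly all actives have a fitted effect of over 50% in size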
12-LOX inh: ALOX12 (human) lipoxygenase inhibition; purified 12hLO, xylenol orange hydroperoxide absorbance; Potency, µM (titrated, usually from 108 µM), hits mostly inhibitors; hit rate 1.1% among 580,000
Target sequence (P18054 whole entry, looked up): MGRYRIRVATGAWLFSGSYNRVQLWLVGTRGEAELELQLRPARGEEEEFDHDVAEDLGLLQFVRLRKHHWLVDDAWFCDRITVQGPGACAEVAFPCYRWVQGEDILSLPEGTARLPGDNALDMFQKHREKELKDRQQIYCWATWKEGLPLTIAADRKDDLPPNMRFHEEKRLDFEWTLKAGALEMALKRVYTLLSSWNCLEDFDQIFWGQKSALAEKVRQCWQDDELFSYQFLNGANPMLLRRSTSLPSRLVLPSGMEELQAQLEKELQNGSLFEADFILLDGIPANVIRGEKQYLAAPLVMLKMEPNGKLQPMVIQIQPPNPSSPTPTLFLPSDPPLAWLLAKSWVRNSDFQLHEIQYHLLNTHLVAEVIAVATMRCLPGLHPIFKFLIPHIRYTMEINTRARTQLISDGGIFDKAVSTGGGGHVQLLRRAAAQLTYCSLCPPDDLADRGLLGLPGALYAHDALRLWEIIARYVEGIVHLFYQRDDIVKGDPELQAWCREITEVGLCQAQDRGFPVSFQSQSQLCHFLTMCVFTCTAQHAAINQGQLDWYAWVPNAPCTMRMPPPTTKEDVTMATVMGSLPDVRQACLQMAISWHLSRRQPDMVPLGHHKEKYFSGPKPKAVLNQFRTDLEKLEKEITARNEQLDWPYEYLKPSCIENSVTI
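Hydroperoxide product was detected by ferrous iron/xylenol orange as the 573 to 405 nm absorbance ratio. Arachidonic acid at 40 uM (final) was turned over for 30 min at room temperature by 150 nM human 12hLO, pH 7.0 Hepes buffer, after 15 min compound preincubation.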
ELG1 repair inh: ELG1-dependent DNA repair inhibition | HEK293T ELG1-luciferase reporter, luminescence, 16 h; DNA damage induced by 5-fluorouridine | Potency, µM (highest dose often 46.1 µM), usual class: inhibitors | hit rate 2.3% among 330,000; also: nearly all actives have a fitted effect of over 55% in size
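Overnight (16 hr) co-exposure of 2,000 cells/well to 5-fluorouridine and compound at 37 °C preceded detection. Luciferase was quantified via ONE-Glo luminescence; loss of signal denotes inhibition.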
A number is an active result. A selection: hits, their analogues and other compounds. The true share with any hit is near 15%. Calls follow the shape of the dose curve; as a rule, active = well fitted curve in the direction sought with a large enough effect; inconclusive = small, poorly fitted or top-dose-only effect, or another doubt; inactive = no such curve, though single readings can be large; an effect the other way counts as inactive or inconclusive.

What do the screens show for `CN(C)c1ccc(/C=N/NC(=O)c2ccc(N(C)C)cc2)cc1`?
12-LOX inh: inactive

How did CCOC(=O)c1sc(NC(=O)c2ccoc2C)c(C(N)=O)c1C do in these assays?
DT40 TDP1 no CPT: 16µM; RORgamma inh: inactive; DT40 TDP1 CPT: 26µM; VP16 counter: inactive; 12-LOX inh: inactive; ELG1 repair inh: 8.2µM

Results for O=C(C1CCCN(S(=O)(=O)c2ccccc2)C1)N1CCCc2ccccc21 (stereo not drawn) ?
DT40 TDP1 no CPT: 18µM; RORgamma inh: inconclusive; DT40 TDP1 CPT: inconclusive; VP16 counter: inactive; 12-LOX inh: inactive; ELG1 repair inh: 23µM

What do the screens show for `CC(C(=O)Nc1ccc2[nH]c(=O)[nH]c2c1)N(C)Cc1ccc(Cl)c(Cl)c1` (stereo not drawn)?
12-LOX inh: inactive

What do the screens show for `CCOC(=O)C1=C(C)N(c2ccc3c(c2)OCO3)C(=O)NC1c1cccc(F)c1` (stereo not drawn)?
12-LOX inh: inactive

Results for Cc1cc(NC(=O)NC(=O)c2ccccc2NC(=O)CN)ccc1Oc1ncc(Br)cn1 ?
DT40 TDP1 no CPT: 0.58µM; DT40 TDP1 CPT: 0.82µM; 12-LOX inh: inactive

Results for CN(CCOc1ccc(Br)cc1)C(=O)CSc1nnc(-c2ccc(Cl)cc2)n1C ?
12-LOX inh: inactive

What do the screens show for `C#CC[N+](C)(C)CCCCCCCCCCCC`?
DT40 TDP1 no CPT: 0.65µM; RORgamma inh: inconclusive; DT40 TDP1 CPT: 1.3µM; VP16 counter: 11µM; 12-LOX inh: inactive; ELG1 repair inh: inactive

Results for O=C(N/N=C/c1cccs1)c1cccc(S(=O)(=O)Nc2ccc(Cl)cc2)c1 ?
DT40 TDP1 no CPT: inconclusive; RORgamma inh: 3.98µM; DT40 TDP1 CPT: inconclusive; VP16 counter: 5.62µM; 12-LOX inh: inactive; ELG1 repair inh: inactive

What do the screens show for `CCOC(=O)COc1ccc2c(=O)c(Oc3ccc(C(=O)OC)cc3)c(C)oc2c1`?
12-LOX inh: inactive

What do the screens show for `CCOc1ccc(N=c2oc3cc(O)ccc3cc2C(=O)NCC2CCCO2)cc1` (stereo not drawn)?
DT40 TDP1 no CPT: inactive; RORgamma inh: inconclusive; DT40 TDP1 CPT: inactive; VP16 counter: inactive; 12-LOX inh: inactive; ELG1 repair inh: 2.06µM

How did COc1ccc(C2c3ccc(O)cc3Oc3ncn4nc(-c5ccccn5)nc4c32)cc1OC (stereo not drawn) do in these assays?
DT40 TDP1 no CPT: 18.4µM; RORgamma inh: inactive; DT40 TDP1 CPT: 23.1µM; VP16 counter: inactive; 12-LOX inh: inactive; ELG1 repair inh: 20.6µM

What do the screens show for `Cc1ccccc1NC(=S)NC(NC(=O)COc1ccccc1)C(Cl)(Cl)Cl` (stereo not drawn)?
DT40 TDP1 no CPT: inconclusive; RORgamma inh: inconclusive; DT40 TDP1 CPT: inconclusive; VP16 counter: inactive; 12-LOX inh: inconclusive; ELG1 repair inh: inactive

How did Brc1ccccc1-c1nnc2sc(Cc3ccccc3)nn12 do in these assays?
DT40 TDP1 no CPT: inactive; RORgamma inh: inactive; DT40 TDP1 CPT: inactive; VP16 counter: inactive; 12-LOX inh: inactive; ELG1 repair inh: inactive

Results for CS(=O)(=O)Nc1cccc(-c2nc(Nc3ccc(F)cc3)c3ccccc3n2)c1 ?
DT40 TDP1 no CPT: 4.1µM; RORgamma inh: inactive; DT40 TDP1 CPT: 5.8µM; VP16 counter: inconclusive; 12-LOX inh: inconclusive

What do the screens show for `COc1cc(C(O)c2nc(C(=O)NCCN3CCOCC3)cs2)cc(OC)c1OC` (stereo not drawn)?
12-LOX inh: inactive

What do the screens show for `CSc1ncccc1C(=O)NC1CC(C)(C)Cc2c1cnn2-c1ccccc1C` (stereo not drawn)?
DT40 TDP1 no CPT: inconclusive; RORgamma inh: inactive; DT40 TDP1 CPT: 23µM; VP16 counter: inconclusive; 12-LOX inh: inactive; ELG1 repair inh: inactive

How did COC(=O)C(C)Nc1cccc(Br)c1 (stereo not drawn) do in these assays?
DT40 TDP1 no CPT: inactive; RORgamma inh: inactive; DT40 TDP1 CPT: inactive; VP16 counter: inactive; 12-LOX inh: inactive; ELG1 repair inh: inactive

What do the screens show for `COc1ccc(C(=O)N2N=C(C)CC2(O)C(F)(F)F)cc1OC` (stereo not drawn)?
12-LOX inh: inactive

What do the screens show for `COc1ccc(/C(C)=N/NC(=O)CNC(=O)/C=C\c2ccco2)cc1`?
DT40 TDP1 no CPT: 9.2µM; RORgamma inh: inactive; DT40 TDP1 CPT: 13µM; VP16 counter: inactive; 12-LOX inh: inactive; ELG1 repair inh: inactive

Results for CC(C)CN(C(=O)Cn1cnc2c1c(=O)n(C)c(=O)n2C)c1nc2ccccc2s1 ?
12-LOX inh: inactive

Results for Cc1ccc(NC(=O)Nc2nnc(-c3ccccc3)s2)cc1C ?
12-LOX inh: inactive

What do the screens show for `COc1ccc(Cn2c3c(c(=O)n2Cc2ccccc2)CCN(Cc2c(C)noc2C)C3)cc1`?
12-LOX inh: inactive

How did COc1cc(CCC(=O)N2CCc3n[nH]c(=O)n3CC2)on1 do in these assays?
12-LOX inh: inactive

What do the screens show for `COc1ccc(OC)c(S(=O)(=O)Nc2ccc(-c3ccc4nncn4n3)cc2)c1`?
DT40 TDP1 no CPT: 2.06µM; DT40 TDP1 CPT: 2.06µM; 12-LOX inh: inconclusive; ELG1 repair inh: inactive

What do the screens show for `CC1CCN(C(=S)NC(=O)c2ccc(C(C)(C)C)cc2)CC1`?
DT40 TDP1 no CPT: inconclusive; DT40 TDP1 CPT: 23.1µM; 12-LOX inh: 31.6µM; ELG1 repair inh: inactive

What do the screens show for `CC1(C)CC(=O)C(C=Nc2cc(C(=O)c3ccccc3)ccc2N)=C(O)C1`?
DT40 TDP1 no CPT: inactive; RORgamma inh: 7.9µM; DT40 TDP1 CPT: inactive; VP16 counter: inconclusive; 12-LOX inh: inactive; ELG1 repair inh: inactive

What do the screens show for `c1ccc(CNC2(c3nnnn3-c3ccccc3)CCCC2)cc1`?
12-LOX inh: inactive

What do the screens show for `O=[N+]([O-])c1cccc(-c2c(-c3ccccc3)ncc3ccc(F)cc23)c1`?
DT40 TDP1 no CPT: 8.2µM; DT40 TDP1 CPT: 9.2µM; 12-LOX inh: inactive; ELG1 repair inh: inconclusive

How did Cc1ncccc1C(=O)N1CCCC(c2cc(C(=O)Nc3ccc(C(C)(C)C)cc3)no2)C1 (stereo not drawn) do in these assays?
DT40 TDP1 no CPT: 12µM; DT40 TDP1 CPT: 13µM; 12-LOX inh: inactive
